In all, about 68,000 compounds went through this assay and about 2,700 (4%) showed an effect of 50% or more. Many of the other results were omitted from the sample, so strong results are more common in it than they were.
test system: Plasmodium berghei; assay: Screen against P. berghei liver stage (PbLuc), transformed with Luciferase, at 2uM; assay type: functional, HepG2; conditions: tested at 2 uM

Row | Compound | INHIBITION [%]
1 | CC(C)c1nnc2n1CCN(C(=O)c1ccc3c(c1)CCC3)C2 | 9.17
2 | COCC(O)CN(C)C(=O)NC1CCN(Cc2ccccn2)CC1 (configuration not stated) | 54.85
3 | Cc1ccc(CN2CCOC3(CCCN(c4cccc(F)c4)C3)C2)o1 (configuration not stated) | 22.15
4 | CN(C)S(=O)(=O)c1csc(C(=O)N2CCC(C(N)=O)CC2)c1 | -0.24
5 | CC(C)Cc1nc(CN2CCOC(Cn3cccn3)C2)no1 (configuration not stated) | -20.61
6 | CC(=O)N1CCN(C(=O)CNc2cccc(OC(F)F)c2C)CC1 | 17.61
7 | c1ccc(Cn2cc3c(n2)C(CNCc2ccco2)OCC3)nc1 (configuration not stated) | 15.96
8 | COc1ccc(OCCN(C)Cc2nc3c(cnn3C)c(=O)[nH]2)cc1 | 72.31
9 | Cc1cccc(C(=O)N2CC[C@H]3C[C@@H](C)O[C@@H]3C2)n1 | 1.29
10 | CC(=O)N1CCO[C@@H]2CN(S(=O)(=O)c3ccc(C)cc3)CC[C@@H]2C1 | -24.35
11 | O=c1oc(-c2cccs2)nn1CC(O)c1ccc(F)cc1 (configuration not stated) | 29.61
12 | Cc1cc(F)ccc1C(=O)N1C[C@@H]2COC[C@]2(CN(C)C)C1 | 25.58
13 | Cc1nc(CN2CCC23CCN(C(=O)c2ccco2)CC3)cs1 | 30.15
14 | O=C(NCC1(Sc2ccccc2)CC1)c1ccc(=O)[nH]n1 | -5.26
15 | CCCNC(=O)C1CCN(Cc2csc(CC)n2)CC1 | 36.64
16 | Cc1nc(C)c(CC(=O)N2C[C@@H](C(=O)O)[C@H](c3ccncc3)C2)s1 | 56.78
17 | COCCO[C@H]1CCN(c2cc(OC)ncn2)[C@H]1Cc1cccnc1 | 3
18 | Cc1cnc2c(S(=O)(=O)NC(=O)C(C)OCC3CC3)cccc2c1 (configuration not stated) | 28.97
19 | CNC(=O)[C@@H](c1ccccc1OC)N1CCC[C@H]1C(=O)N1CCC1 | -20.89
20 | O=C(c1ccc(S(=O)(=O)N2CCNCC2)cc1)N1CCCC(O)C1 (configuration not stated) | 57.4
21 | Cc1ccc(-c2ccc(Cl)nn2)cc1S(N)(=O)=O | -62.18
22 | COCCC1COC2(CCN(C(=O)c3cccnc3)CC2)C1 (configuration not stated) | 1.81
23 | CC(CC(=O)NCCNS(C)(=O)=O)C1CCCCC1 (configuration not stated) | -13.76

Row | Compound | INHIBITION [%]
24 | CC(C)n1cnc2c1C(C(=O)N1CCCC1)N(S(C)(=O)=O)CC2 (configuration not stated) | 29.19
25 | COc1cc(C)c(C(C)NC(=O)Nc2nnc(C)s2)cc1OC (configuration not stated) | 39.48
26 | O=C(c1ccc(F)c(F)c1)N1CCC(Cn2cc(CO)nn2)CC1 | 20.91
27 | CC(C)(C)Cc1nnc(NCc2cccc(C#N)c2)o1 | 31.51
28 | CCc1cc(N2CCCNCC2)n2nc(C)c(C)c2n1 | 14.23
29 | c1cc(-c2c[nH]c([C@@H]3COCCN3C3CCOCC3)n2)ccn1 | 30.63
30 | CC(C)CC(=O)N1CCCC1c1cc(CO)[nH]n1 (configuration not stated) | 31.92
31 | CCCN(CCC)C1(Cc2cc(-c3cccc(O)c3)on2)COC1 | 50.72
32 | Cc1nc(CN2CCC3(CCN(C(=O)c4ccoc4C)CC3)C2)cs1 | -13.88
33 | CS(=O)(=O)NCCC(=O)N1Cc2cnc(-c3ccccc3)nc2C1 | -49.29
34 | CCc1ccc(C(COC)NC(=O)c2ccc(C(N)=O)cc2)o1 (configuration not stated) | 15.56
35 | CN(C)CCNC(=O)CC1CCN(c2cccnn2)CC1 | -36.94
36 | CN(C)CCN1C[C@@H]2OCCN(Cc3cnn(C)c3)[C@@H]2C1 | 33.4
37 | Cc1ccc(CN2CCOCC2)cc1NCc1ccsc1 | 52.85
38 | CCNc1nc2c(s1)C(=O)CN(C(=O)NCCc1ccccc1)C2 | 12.31
39 | O=C(CN1CCCc2sccc2C1=O)NC1CCc2nccn2C1 (configuration not stated) | -4.89
40 | Cc1n[nH]cc1CNC1CCN(c2ccc(F)cc2)CC1 | -13.72
41 | CNc1ncc(CN(C)C(=O)c2cccc(CC3CCNCC3)c2)cn1 | 52.98
42 | Cc1nn(C)c(Oc2ccc(Cl)cc2)c1CN1CC[C@H](CO)[C@@H](O)C1 | 43.44
43 | Cc1[nH]ccc1C(=O)N1CCC2(CC1)c1nc[nH]c1CCN2S(C)(=O)=O | 0.31
44 | O=c1oc(-c2cccs2)nn1CC(O)c1ccccc1F (configuration not stated) | 34.89
45 | Cc1ccc(N2C[C@H]3OCC[C@H]3[C@H](C(=O)NCc3ccco3)C2)nn1 | 65.78
46 | Cc1nccn1C1CCCN(C(=O)CCc2nc(C(C)C)no2)C1 (configuration not stated) | 21.71

Row | Compound | INHIBITION [%]
47 | Cc1cnn(C2CN(CC(=O)N(C)Cc3cccs3)C2)c1 | 7.67
48 | CC(NC1CCCC1)c1ccccc1-n1cccn1 (configuration not stated) | 21.28
49 | Cn1ccnc1C(=O)N[C@@H]1CN(Cc2ccoc2)[C@@H]2CCCO[C@@H]21 | 26.76
50 | Cc1nn(CCC(=O)NC2CCCOC2)c(C)c1C (configuration not stated) | -3.15
51 | c1ccc(-n2cc(CNCC3CCCN3c3cccnn3)cn2)cc1 (configuration not stated) | -7.13
52 | COc1ccccc1OC1(C(=O)O)CCN(c2ncnc(C)c2C)CC1 | 60.13
53 | CCc1cnc(CN(C(C)=O)C2CCN(CCc3ccccn3)C2)o1 (configuration not stated) | 35.65
54 | O=C(c1ccno1)N1CCOC[C@H](Oc2ccc(C(F)(F)F)cc2)C1 | 28.05
55 | Cc1nnc(C(C)NCC2(c3c(F)cccc3F)CCCC2)o1 (configuration not stated) | 50.9
56 | Cc1nn(C)c(Cl)c1C1CCCN1C(=O)c1ccc(O)nc1 (configuration not stated) | -36.73
57 | Cc1cccc(NCc2ncc(C(C)(C)C)o2)c1 | 75.37
58 | COc1ccccc1-c1cc(C(=O)Nc2nc[nH]n2)[nH]n1 | 19.53
59 | CCCS(=O)(=O)N1C[C@H]2CC[C@@H](C1)N(Cc1cscn1)C2=O | 36.28
60 | CNc1ccc(C)cc1C(=O)N1CCCC2(CCNC2)C1 (configuration not stated) | 8.3
61 | O=C1CO[C@@H]2CN(CC3CC3)C[C@H]2N1Cc1cccc(F)c1 | 52.81
62 | COc1cccc(CC2(CO)CCCN(c3nccs3)C2)c1 (configuration not stated) | 14.21
63 | Cn1cc(Cl)c(C(=O)N2CCCN(C3Cc4ccccc4C3)CC2)n1 | -18.65
64 | COc1ncc(NCc2ccc(F)cc2)cc1C(N)=O | 17.18
65 | CC(C)COC(C)C(=O)N1CCCC1 (configuration not stated) | 52.6
66 | CC1=Nc2c(c(=O)[nH]n2C(C)C)C(c2ccsc2)S1 (configuration not stated) | 14.2
67 | CSc1ccccc1NC(=O)C1CSc2ncc(C)c(=O)n2C1 (configuration not stated) | -35.92
